Source: PubChem
Rows were chosen to be rich in hits. Some 1.4% of all compounds tested hit in one or more screens of this group.
AmpC inh detg = blocks E. coli AmpC beta-lactamase in detergent assay; P00811; AmpC hydrolysis of nitrocefin, absorbance 480 nm, 0.01% Triton; Potency, µM (titrated, usually from 114 µM), inactives show at the highest dose activity change, negative = inhibition, most hits filed as inhibitors; 370,000 compounds, 0.041% hits; AID 485294;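 further: 0% = no-compound wells and -100% = no-enzyme wells; nearly all actives have a fitted effect of over 25% in size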
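20 mM phosphate pH 7.0 + 0.01% (detergent screen) or 0.0001% Triton X-100; 5.3 nM AmpC reagent; cpd preinc 15 min RT; nitrocefin (800 uM stock) to start; A480 q20 s × 4 min; Activity was normalised to no-enzyme and no-compound control wells.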
AmpC inh no detg = inhibitors of E. coli AmpC beta-lactamase without detergent | P00811 | AmpC nitrocefin hydrolysis, absorbance 480 nm, 0.0001% Triton | Potency, µM (titrated, usually from 57.1 µM), inactives show at the highest dose activity change, negative = inhibition, most hits filed as inhibitors | 330,000 compounds, 0.52% hits | AID 485341;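 further: plate controls were no compound for no effect and no enzyme for full effect; nearly all actives have a fitted effect of over 20% in size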
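AmpC (5.3 nM in the dispensed reagent) in 20 mM phosphate pH 7.0 with 0.01% (detergent screen) or 0.0001% Triton X-100 was preincubated with compounds for 15 min at room temperature. Nitrocefin was then added from an 800 uM solution, and hydrolysis was followed at 480 nm.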
LmPK inh = LmPK (Leishmania mexicana) enzyme inhibition. 290,000 compounds, 0.37% hits. purified LmPK, Kinase-Glo ATP luminescence, 1 h. Potency, µM (top dose mostly 57.5 µM), for inactives: at the top dose activity change, negative = inhibition, actives largely listed as inhibitors. Q27686
Target sequence (Q27686 whole entry, looked up): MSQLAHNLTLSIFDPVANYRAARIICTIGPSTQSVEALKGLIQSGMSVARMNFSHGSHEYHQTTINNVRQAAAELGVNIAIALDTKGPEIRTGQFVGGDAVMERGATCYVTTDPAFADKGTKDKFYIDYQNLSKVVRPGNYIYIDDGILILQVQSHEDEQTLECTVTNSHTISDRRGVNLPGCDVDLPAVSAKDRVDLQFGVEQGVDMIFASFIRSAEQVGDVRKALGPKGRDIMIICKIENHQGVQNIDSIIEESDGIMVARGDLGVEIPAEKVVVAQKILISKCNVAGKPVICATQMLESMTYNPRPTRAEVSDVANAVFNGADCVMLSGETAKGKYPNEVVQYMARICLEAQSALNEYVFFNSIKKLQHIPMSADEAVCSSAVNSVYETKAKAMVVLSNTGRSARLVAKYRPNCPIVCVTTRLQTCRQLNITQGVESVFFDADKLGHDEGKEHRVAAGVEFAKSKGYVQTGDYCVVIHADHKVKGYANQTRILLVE
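0.1 nM LmPK, 0.5 mM PEP, 0.1 mM ADP; 50 mM imidazole pH 7.2, 7 mM MgCl2, 50 mM KCl; 1 h RT. Kinase-Glo luminescence readout, normalized to no-enzyme (full inhibition) and uninhibited wells.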
Giardia FBPA inh = Giardia lamblia aldolase inhibition; 290,000 compounds, 0.71% hits; purified Giardia FBPA; A8B2U2; Potency, µM (top dose mostly 59.6 µM), without a hit: top-dose activity, negative = inhibition, most hits filed as inhibitors; AID 2451; further: nearly all actives have a fitted effect of over 55% in size
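Giardia FBPA (40 nM reagent) was preincubated 10 min at RT with compound (up to 57.5 uM final), then substrate plus GAPDH/TPI/NAD/arsenate coupling system with diaphorase/resazurin was added; resorufin fluorescence (525/598 nm) was read after 20 min.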
RE007 growth inh = less growth of the S. pombe RE007 Vpr strain. S. pombe RE007 Vpr strain, BacTiter-Glo ATP luminescence, 24 h. AID 651644. Potency, µM (titrated, usually from 92.2 µM), without a hit: at the top dose activity change, negative = less growth, hits mostly inhibitors. 360,000 compounds, 0.21% hits; active means well fitted falling curve with a large enough effect; inconclusive means small, poorly fitted or top-dose-only effect; inactive means no such curve, though single readings can be large or run the other way; further: nearly all actives have a fitted effect of over 50% in size
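Fission yeast RE007 carrying one integrated HIV-1 vpr copy, seeded at OD 0.01 in PMG+AL medium with 23 nL pinned compound. Grown 24 h at 30 degrees; viability read by BacTiter-Glo luminescence after 5 min.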
Tb PYK inh = inhibitors of Trypanosoma brucei pyruvate kinase | Q57TT1 | TbPYK enzyme, Kinase-Glo Plus ATP luminescence, 45 min | Potency, µM (top dose mostly 76.8 µM), inactives show at the top dose activity, negative = inhibition, most hits filed as inhibitors | 410,000 compounds, 0.12% hits | AID 624173; further: nearly all actives have a fitted effect of over 50% in size
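Screened from lowest to highest concentration, compounds were pinned into TbPYK/substrate mixtures, and ADP (130 uM final) was added. Plates sat at room temperature for 45 min prior to Kinase-Glo Plus detection by luminescence.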
Starred values were filed as active, the others as inactive; ? = inconclusive; nt = no result shown; ! = not confirmed by another sample; [ ] = another dose, or the depositor's remark. Unless noted, the call rests on the fitted dose curve; in most records, active means well fitted curve in the direction sought with a large enough effect; inconclusive means small, poorly fitted or top-dose-only effect, or another doubt; inactive means no such curve, though single readings can be large; an effect the other way counts as inactive or inconclusive. Unless noted, on the % scale 0 is the no-effect control and ±100 the full control effect; potency means the concentration at half of the fitted maximal effect.

SMILES	AmpC inh detg	AmpC inh no detg	LmPK inh	Giardia FBPA inh	RE007 growth inh	Tb PYK inh
CC1CCc2nn(CC(=O)NC3CCCC(C)C3C)cc2C1 (stereo not drawn)	-8%	1µM*	5%	2%	-19%	1%
CN(C)c1cccc(C(=O)OCc2cc(=O)oc3cc(O)ccc23)c1	-2%	18µM*	22%	9%	12%	6%
O=C(c1ccco1)N1CCN(C(=O)c2cc(-c3ccncc3)nc3ccc(Br)cc23)CC1	nt	nt	nt	nt	-25%	-5%
CCOC(=O)c1ccc(NC(=O)CC2C(=O)N(c3ccc(F)cc3)C(=O)N2Cc2cccnc2)cc1 (stereo not drawn)	-2%	nt	nt	nt	nt	-4%
CCOC(=O)N1CCC(c2cc(=O)n3[nH]c(-c4ccccc4)cc3n2)CC1	?	-22%	-3%	-3%	-5%	7%
CN1c2ccsc2/C(=N/NC(=O)c2c(F)cccc2F)CS1(=O)=O	2%	-19%	6%	0%	4%	-7%
Cc1oc2ccc(O)c(CN3CCCC3)c2c1C(=O)Nc1cccc(Cl)c1C	12%	nt	nt	nt	nt	2%
N=C1/C(=C\c2ccc(-c3cccc(Cl)c3)o2)C(=O)N=C2SC=C(c3ccccc3)N12	-7%	16µM*	3%	?	-23%	-3%
CC1Cc2ccccc2N1C(=O)c1ccc(Br)o1 (stereo not drawn)	nt	nt	nt	nt	-18%	-22%
Cc1ccc(NCc2ccccc2OCc2ccccc2F)cc1	-6%	-21%	-2%	-11%	-22%	4%
COc1ccccc1N1CSC2=C(C#N)C(c3ccc(SC)cc3)CC(=O)N2C1 (stereo not drawn)	?	-53%	-21%	5.6µM*	-5%	18µM*
O=C(Cn1ccc2cc(S(=O)(=O)N3CCCCC3)ccc21)NCc1ccccc1F	-3%	20µM*	2%	nt	0%	-5%
c1ccc2c(Nc3nnc(-c4ccncc4)s3)cccc2c1	-3%	10µM*	-4%	-6%	-4%	-4%
COc1cc(C2c3c(-c4ccccc4O)n[nH]c3C(=O)N2Cc2ccco2)ccc1OCC(C)C (stereo not drawn)	16%	nt	nt	nt	nt	1%
Cc1oc2ccc(O)c(CN3CCN(Cc4ccccc4)CC3)c2c1C(=O)Nc1cccc(Cl)c1C	18%	nt	nt	nt	nt	3%
O=C(Nc1nc(-c2ccccn2)cs1)c1ccc(-c2ccccc2F)o1	-3%	37%	nt	nt	-22%	-13%
Nc1cc(C2CCCC2)nn1-c1ccccc1	0%	-5%	14µM*	-6%	-21%	-9%
Cc1ccc(C)c(N2CCN(S(=O)(=O)c3c(C(=O)N4CCC(C)CC4)c(C)n(C)c3C)CC2)c1	0%	nt	nt	nt	nt	8%
O=C(CCN1CCc2ccccc2CC1)c1ccc2c(c1)OCCO2	-15%	-23%	-6%	2%	7.1µM*	?
Cc1nn(CCC(=O)Nc2ccc(Cl)cc2)c(C)c1S(=O)(=O)N1CCCCC1	-5%	nt	nt	nt	nt	-4%
Cc1cccn2c1nc(=S)n2C(=O)c1ccco1	?	-18%	10µM*	-5%	4%	-25%
NC(=O)C1CCCN1C(=O)C(Cc1cnc[nH]1)NC(=O)C1CCC(=O)N1 (stereo not drawn)	nt	nt	nt	-13%	nt	nt
Cc1cc2c(s1)c(C#N)c(C(=O)NCc1ccccc1F)n2C	-14%	-17%	nt	nt	nt	nt
O=C(O)c1ccc(/C=N/NC(=O)c2ccc(CN3c4cccc5cccc(c45)S3(=O)=O)cc2)cc1	-13%	28µM*	-5%	-18%	-8%	4%
CCN(c1ccccc1)S(=O)(=O)c1ccc(NC(=S)NC(=O)c2cccs2)cc1	1%	14µM*	0%	-1%	-7%	-8%
SMILES	AmpC inh detg	AmpC inh no detg	LmPK inh	Giardia FBPA inh	RE007 growth inh	Tb PYK inh
CCOc1ccc(OCCN2CCCCC2)cc1	?	-5%	-6%	-16%	17%	29%
S=c1[nH]nc([C@@H]2C[C@H]2c2ccccc2)n1-c1ccccc1Cl	-10%	-19%	13µM*	-1%	29%	5µM*
Cc1cc(=O)n2[nH]c(=O)c(N=Nc3ccccc3)c2[nH]1	?	-16%	-20%	-24%	-6%	-15%
CN(C)c1ccc(NC(=O)CSC2=Nc3ccccc3C3=NC(CCC(=O)NCc4cccs4)C(=O)N23)cc1 (stereo not drawn)	?	nt	nt	nt	nt	-2%
CCCCN(CCCC)C(=O)CN(C)S(=O)(=O)c1ccc2c(c1)c(=O)n(C)c(=O)n2C	-8%	nt	nt	nt	nt	0%
O=C(Nc1ccc2c(c1)OCO2)c1cccs1	10%	nt	25µM*	-20%	?	-14%
C=CCNC(=S)NCc1ccccc1	-7%	-7%	-8%	-10%	-7%	2%
COc1cc(C(=O)Nc2ccc(C(=O)O)cc2)ccc1OC(C)=O	1%	-17%	25µM*	-3%	-12%	-4%
Cc1ccc(C2CC2c2n[nH]c(=S)n2-c2ccc(Cl)cc2)cc1 (stereo not drawn)	?	-28%	?	12%	35%	?
Cc1cc(NC(=O)CSc2cn(CCNC(=O)c3ccc(Cl)cc3)c3ccccc23)no1	3%	10µM*	-2%	24%	5%	-1%
CCOc1ccccc1NC(=O)CSC1=C(C#N)C(c2ccco2)C(C(=O)Nc2nc3ccccc3s2)=C(C)N1 (stereo not drawn)	1%	5µM*	7%	-1%	5%	-5%
Cc1cccc(CCNC(=O)c2ccc3c(c2)nc2n3CCCCC2)c1	6%	nt	nt	nt	nt	0%
CC(C)NC[C@H](O)c1ccc(O)c(O)c1	?	-14%	nt	10µM*!	9%[18.4 µM]	-7%
COc1ccc(NC(=O)c2ccc(NC(=O)c3cccnc3)cc2)cc1	nt	nt	nt	nt	-1%	3%
Cc1ccc(NNC2CC(=O)N(c3cccc(Cl)c3)C2=O)cc1 (stereo not drawn)	-3%	-53%	5%	-13%	4%	0%
COC(=O)c1c(C)[nH]c(O)c1C=Nc1ccc(C#N)cc1	2%	-23%	0%	16µM*	11%	-9%
O=C(COC(=O)C1CC(=O)N(c2ccccc2)C1)c1ccccc1 (stereo not drawn)	?	1.4µM*	3%	5%	-7%	-4%
O=C(/C=C/c1ccc2c(c1)OCO2)Nc1cccnc1	-12%	-14%[11.4 µM]	22µM*	-10%	-17%	0%
Cc1ccc(N2C(=O)C3C4C=CC(CNC(=S)Nc5ccc(F)cc5)(O4)C3C2=O)cc1 (stereo not drawn)	-6%	-36%	-2%	-10%	10µM*	-13%
COc1ccc(OC)c(/C=N/n2c(-c3n[nH]c4c3CCC4)n[nH]c2=S)c1	-5%	-33%	-10%	-20%	3%	3.5µM*
CC(C)C(=O)N1N=C(c2ccc(NS(C)(=O)=O)cc2)CC1c1cccs1 (stereo not drawn)	-4%	-56%	4%	7%	6%	6%
Cn1c(=O)c(C(=O)NNC(=O)c2cccc(Cl)c2)c(O)c2ccccc21	3%	-20%	2%	8%	13µM*	0%
